PubChem BioAssay AID1745847 (National Center for Advancing Translational Sciences (NCATS), 2022)
Among all 2,100 compounds or so, about 670 (32%) were called active. Another 50% or so got no clear call; they are omitted. Calls come from the whole dose curve; as a rule, active = well fitted inhibition curve with a large enough effect; inconclusive = small, poorly fitted or top-dose-only effect; inactive = no such curve, though single readings can be large or run the other way. The list shows a part of the results.

Assay: CMV-Luciferase Counterscreen for Inhibitors of ATXN expression; note: nearly all actives have a fitted effect of over 55% in size
Conditions: HEK-293 CMV-luciferase reporter, luminescence, 24 h; series mostly up to 57.5 µM
% is set by controls: 0 for no effect and ±100 for the full control effect; potency is the fitted concentration of half-maximal effect.

Row | SMILES | Potency | activity change, negative = inhibition
1 | O=C(c1ccc2c(c1)OCO2)N(Cc1cccs1)C1(C(=O)NC2CCCCC2)CCCCC1 | 28.2 µM (active) | 
2 | O=C(COc1ccccc1Cl)Nc1ccc(N2CCN(C(=O)c3ccccc3)CC2)cc1 | 3.55 µM (active) | 
3 | Cc1nc2ncnn2c(N2CCN(c3cccc(C(F)(F)F)c3)CC2)c1C | 2.51 µM (active) | 
4 | C/C(=N\NC(=O)CN(c1ccccc1)S(C)(=O)=O)c1ccccc1O | 12.6 µM (active) | 
5 | CC1(C(=O)NCc2ccccc2Br)CCN1C(=O)Cc1ccc(-c2ccccc2)cc1 (stereo not drawn) | 20 µM (active) | 
6 | Cc1ccc(SCCC(=O)N/N=C/c2ccccc2O)cc1 | 1.78 µM (active) | 
7 | CCN1CC2=C(OC(N)=C(C#N)C2c2cccs2)/C(=C\c2cccs2)C1 (stereo not drawn) |  | -3.4% [at 11.4 µM] (inactive)
8 | COc1ccc(C(=O)NCC(=O)N/N=C/c2ccc([N+](=O)[O-])s2)cc1OC | 12.6 µM (active) | 
9 | O=C(CN1C(=O)c2ccccc2S1(=O)=O)c1ccc(Cl)cc1Cl | 1 µM (active) | 
10 | CN1CCN(c2nc(-c3ccccn3)nc3ccccc23)CC1 | inactive | 
11 | CC(C)(C)c1ccc(Oc2ccc(N)cc2)cc1 | 3.98 µM (active) | 
12 | CC(C)Nc1nc(-c2ccccn2)nc(-c2ccccc2)c1C#N | inactive | 
13 | CCCC(=O)NC(c1ccc(C(C)C)cc1)c1ccc2cccnc2c1O (stereo not drawn) | 0.355 µM (active) | 
14 | COc1ccccc1/C=C\C(=O)NCC(=O)N/N=C/c1cccc(OC)c1O | 12.6 µM (active) | 
15 | Cc1ccc(-c2cc(C(=O)N/N=C/c3ccccc3O)n[nH]2)o1 | 15.8 µM (active) | 
16 | S=C(Nc1cc(Cl)ccc1Oc1ccccc1)N1CCN(c2ccccn2)CC1 | 17.8 µM (active) | 
17 | O=C(N/N=C\c1c(O)ccc2ccccc12)c1ccc(Cn2cccn2)o1 | 0.891 µM (active) | 
18 | COCCNC(=O)c1cccc(Nc2nc(-c3ccccc3)c3cc(Cl)ccc3n2)c1 | 15.8 µM (active) | 
19 | NC(c1ccccc1)c1csc(NC(=O)Nc2ccccc2Oc2ccccc2)n1 (stereo not drawn) |  | -22.9% [at 11.4 µM] (inactive)
20 | NNc1ncnc2scc(-c3ccc(Cl)cc3)c12 | 25.1 µM (active) | 
21 | O=C(/C=C/c1ccccc1)NC(=S)NNC(=O)c1cnccn1 | 8.91 µM (active) | 

Row | SMILES | Potency | activity change, negative = inhibition
22 | N#Cc1nc(Cc2cccc3ccccc23)oc1NCc1ccc(F)cc1 | 12.6 µM (active) | 
23 | Cn1c(/C=C/c2ccc(Cl)cc2)c([N+](=O)[O-])c(=O)n(C)c1=O | 31.6 µM (active) | 
24 | COc1ccc(/C(C)=N/NC(=O)c2cccc(S(=O)(=O)N3CCCC3)c2)c(O)c1 | 3.98 µM (active) | 
25 | O=C(CCCN1C(=O)/C(=C/c2ccccc2Cl)SC1=S)NNC(=O)c1ccc(Cl)cc1Cl | 2.82 µM (active) | 
26 | Cc1ccc(CN2CC(C(=O)Nc3ncc(C)s3)CC2=O)cc1 (stereo not drawn) |  | 242% [at 11.4 µM] (inactive)
27 | CC(=O)NC(c1ccco1)c1ccc2cccnc2c1O (stereo not drawn) | 1.58 µM (active) | 
28 | CC(=O)Oc1c(Br)cc(N(C(C)=O)S(=O)(=O)c2ccccc2)c2ccccc12 | 15.8 µM (active) | 
29 | Cc1cnc(NC(=O)C2CC(=O)N(c3cccc(Cl)c3)C2)s1 (stereo not drawn) |  | 51.5% [at 11.4 µM] (inactive)
30 | Cc1noc(C)c1CSCC(=O)Nc1nc(-c2ccc(F)c(F)c2)cs1 | 25.1 µM (active) | 
31 | Cc1ccc(NS(=O)(=O)c2ccc(NC(=O)C(C)Sc3ccc(Cl)cc3)cc2)c(C)c1 (stereo not drawn) | 25.1 µM (active) | 
32 | NC(=S)n1[nH]c(-c2ccc([N+](=O)[O-])cc2)c(N=Nc2cccc(Cl)c2)c1=O | 3.55 µM (active) | 
33 | COc1cc(C#Cc2c(-c3cncn3C)n(C)c3ccc(-c4ccc(CN5CCOCC5)cc4)cc23)cc(OC)c1 |  | -6.42% [at 11.4 µM] (inactive)
34 | O=C(N/N=C\c1c(O)ccc2ccccc12)c1cncc(Br)c1 | 0.282 µM (active) | 
35 | COc1ccc(Cl)cc1S(=O)(=O)N1CCN(C(=O)c2n[nH]c(=O)c3ccccc23)CC1 |  | -26.4% [at 11.4 µM] (inactive)
36 | CCOC(=O)COc1ccc(Br)cc1/C=C/c1[nH]c(=O)[nH]c(=O)c1[N+](=O)[O-] |  | 3.24% [at 11.4 µM] (inactive)
37 | CC(C)c1ccc2c(c1)C(N1CCNCC1)Cc1ccc(F)cc1S2 (stereo not drawn) | 35.5 µM (active) | 
38 | CCc1ccc(-c2csc(NC(=O)C3CC(=O)N(c4ccc5c(c4)OCCO5)C3)n2)cc1 (stereo not drawn) | 10 µM (active) | 
39 | CC(C)CC(=NNC(=O)c1ccncc1)c1cc(Cl)ccc1O | 0.282 µM (active) | 
40 | CCOC(=O)c1c(NC(=O)COC(=O)CNC(=O)c2ccco2)sc(C)c1C |  | 24.5% [at 11.4 µM] (inactive)
41 | COc1ccc(-c2csc(NC(=O)c3ccc(OCC(=O)N4CCOCC4)c(OC)c3)n2)cc1OC | 14.1 µM (active) | 
42 | CSCC[C@H](NC(=O)OC(C)(C)C)C(=O)N/N=C/c1cccc2cccnc12 | inactive | 

Row | SMILES | Potency | activity change, negative = inhibition
43 | CCOc1ccccc1C(=O)Nc1ccc2nc(N3CCN(c4ncccn4)CC3)cc(C)c2c1 | 11.2 µM (active) | 
44 | CC(C(=O)c1ccc(-c2ccccc2)cc1)[n+]1cccc(NC(=O)c2ccccc2)c1 (stereo not drawn) |  | -21.8% [at 11.4 µM] (inactive)
45 | Cc1ccc(C)c(NC(=O)c2ccccc2NS(=O)(=O)c2cc([N+](=O)[O-])ccc2C)c1 | 1 µM (active) | 
46 | CN(C)c1ccc(NC(=O)Nc2nc(C(N)C3CCCCC3)cs2)cc1 (stereo not drawn) | inactive | 
47 | C(=N\NC(=Nc1ccccc1)c1ccccn1)/c1ccccn1 | inactive | 
48 | O=C(NCc1ccccc1)c1ccc(C(=O)N(C2CCCCC2)C2CCCCC2)cc1 | 31.6 µM (active) | 
49 | COc1cc(C(=O)Oc2cccc(Nc3ncnc4ccccc34)c2)cc(OC)c1OC | 3.98 µM (active) | 
50 | CCCC/C(C)=N/NC(=O)c1cn(-c2ccccc2)nc1-c1ccccc1 |  | -28.6% [at 11.4 µM] (inactive)
51 | O=C(c1ccco1)N1CCN(c2ccnc3cc(Cl)ccc23)CC1 | 14.1 µM (active) | 
52 | O=C(Nc1nc(-c2ccccc2)cs1)c1ccccc1NS(=O)(=O)c1ccc(F)cc1 | 1 µM (active) | 
53 | COc1ccc(-c2nc(NC(=O)C3CC(=O)N(c4ccc5c(c4)OCCO5)C3)sc2C)cc1 (stereo not drawn) | 10 µM (active) | 
54 | O=C(NCc1ccco1)c1nc2c(nnn2Cc2ccccc2Cl)c(=O)[nH]1 | 1.58 µM (active) | 
55 | OC1(c2ccc(Br)cc2)CCNCC1 |  | 0.489% [at 11.4 µM] (inactive)
56 | COc1ccccc1C(=O)Nc1nc(-c2ccc(S(=O)(=O)N3CCOCC3)cc2)cs1 | 1.58 µM (active) | 
57 | O=[N+]([O-])c1ccc(C[n+]2cccc3ccc4cccnc4c32)cc1 | 3.16 µM (active) | 
58 | Cc1sc2nc(CN3CCCC3)nc(N3CCC(C(N)=O)CC3)c2c1C | inactive | 
59 | COc1cc2nc(CN(C)Cc3ccc(SC)cc3)[nH]c(=O)c2cc1OC | inactive | 
60 | COc1cc(C(=O)OC(C)C(=O)N2CCc3ccccc3C2)ccc1OCC(=O)N1CCOCC1 (stereo not drawn) |  | -9.5% [at 11.4 µM] (inactive)
61 | O=C(Nc1nc(-c2ccccn2)cs1)c1ccccc1-n1cnnn1 | 3.55 µM (active) | 
62 | O=C(NCc1ccccc1C(F)(F)F)c1cccc2c1C(=O)c1ccc(N3CCC(N4CCCCC4)CC3)cc1S2(=O)=O |  | 34.1% [at 11.4 µM] (inactive)
63 | Cc1cc[n+](C(C)C(=O)c2ccc(-c3ccccc3)cc2)cc1 (stereo not drawn) | 10 µM (active) | 

Row | SMILES | Potency | activity change, negative = inhibition
64 | COc1ccc(-c2n(CC(=O)OC3CC(C)CCC3C(C)C)c3ccccc3[n+]2C)cc1 (stereo not drawn) | 3.16 µM (active) | 
65 | O=c1cc(Nc2ccc3c(c2)OCCO3)[nH]c(=O)n1-c1ccc(Br)cc1 | inactive | 
66 | CC[C@@]1(O)C(=O)OCc2c1cc1n(c2=O)Cc2cc3c(CN(C)C)c(O)ccc3nc2-1 | 11.2 µM (active) | 
67 | Cc1cc(OCc2nc(N)nc(N)c2-c2ccc(Cl)c(Cl)c2)ccc1[N+](=O)[O-] | 0.316 µM (active) | 
68 | Cc1cc(C)c2nc(NNC(=O)c3cc(-c4cccs4)nc4ccccc34)sc2c1 | 2.82 µM (active) | 
69 | Cc1ccc(OCC(=O)N2CCN(c3nnc(-c4ccc(C)cc4)c4ccccc34)CC2)cc1 | 2.24 µM (active) | 
70 | CN1OC[C@@H]2CN[C@H](c3ccc(-c4cc5ccccc5o4)cc3)C[C@@H]21 | 0.0794 µM (active) | 
71 | CCc1ccc(NC(=O)C2CCN(S(=O)(=O)c3ccc4c(c3)CC(C)N4C(C)=O)CC2)cc1 (stereo not drawn) | 3.16 µM (active) | 
72 | Cc1ccnc(N2C(=O)c3cccc4c([N+](=O)[O-])ccc(c34)C2=O)c1 | 12.6 µM (active) | 
73 | O=C(CP(=O)(c1ccccc1)c1ccccc1)N/N=C/c1cc(Br)cc(Br)c1O | 1.78 µM (active) | 
74 | NS(=O)(=O)c1ccc(CCNc2ccn3nc(-c4cccc(C(F)(F)F)c4)cc3n2)cc1 | 31.6 µM (active) | 
75 | O=C(N/N=C\c1c(O)ccc2ccccc12)c1ccc(S(=O)(=O)N2CCCCC2)cc1 | 1.12 µM (active) | 
76 | CN(C)CCNC(=O)c1cccc(-c2cnc3c(NC=O)cc(-c4cccs4)cn23)c1 | inactive | 
77 | CC(C)C(=O)NC(c1cccc([N+](=O)[O-])c1)c1ccc2cccnc2c1O (stereo not drawn) | 2.82 µM (active) | 
78 | Cc1nc(SCC(=O)Nc2ccc(S(=O)(=O)N3CCOCC3)cc2)c2c(C)c(C)sc2n1 | 2.82 µM (active) | 
79 | Cc1cc(C)cc(NS(=O)(=O)c2ccc3c(c2)c(=O)n(C)c(=O)n3C)c1 | 11.2 µM (active) | 
80 | CCCCOc1ccc(NC2=NC3(CCCC3)N=C(N)N2)cc1 | inactive | 
81 | O=C1c2cccc3c([N+](=O)[O-])ccc(c23)C(=O)N1c1ccc(Cl)cn1 | 20 µM (active) | 
82 | COc1cc(/C=C/C(O)=C/C(=O)/C=C/c2ccc(O)cc2)ccc1O |  | -3.01% [at 11.4 µM] (inactive)
83 | O=C(CNC(=O)c1ccccc1F)N/N=C/c1cc(Br)ccc1OC(=O)/C=C/c1ccco1 | 12.6 µM (active) | 
